# Test results taken from PMC5540273 (PLoS ONE, 2017).
# Columns and labels:
# Conditions in all cases: concentration: 1 μM, replicates: in singlicate; n = 1
# PIK4CB = test system: T1, PIK4CB
# T1 construct: gene PI4KB
# PIKFYVE = test system: PIKFYVE
# PIM1 = test system: PIM1
# PIM2 = test system: PIM2
# PIM3 = test system: PIM3
# PIP5K1A = test system: PIP5K1A
# PIP5K1C = test system: PIP5K1C
# PIP5K2B = test system: PIP5K2B
# PIP5K2C = test system: T2, PIP5K2C
# T2 construct: gene PIP4K2C
# PKAC-alpha = test system: T3, PKAC-alpha
# T3 construct: gene PRKACA
# 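Further: KINOMEscan kinase panel screen.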
SMILES,%Inh (PIK4CB) [%],%Inh (PIKFYVE) [%],%Inh (PIM1) [%],%Inh (PIM2) [%],%Inh (PIM3) [%],%Inh (PIP5K1A) [%],%Inh (PIP5K1C) [%],%Inh (PIP5K2B) [%],%Inh (PIP5K2C) [%],%Inh (PKAC-alpha) [%]
Cc1ccccc1-c1cc(-c2c[nH]nc2-c2ccccn2)ccn1 [GW680061],0,0,0,0,0,12,39,15,28,0
CCc1ccc(-c2ccc3c(c2)-c2n[nH]cc2S(=O)(=O)N3C)cc1,0,100,0,0,18,0,45,0,16,0
Cn1cncc1C(=O)NC1CCN(c2ccnc(Nc3ccc(F)cc3)n2)C1 (stereo not drawn) [GSK1379717],26,0,15,0,0,0,32,0,20,0
COc1cc2ncnc(Nc3cccc(Br)c3)c2cc1OC.Cl [GI230329],0,32,21,0,14,0,79,14,52,0
Cc1cnc(N)c(/C=C/c2cncc(C(=O)NCCc3ccc(Cl)cc3Cl)c2)c1.Cl [GSK190937],0,0,12,0,0,39,35,21,47,
c1ccc(-c2ccnc3[nH]ccc23)cc1 [SB-693578],4,11,0,0,0,40,28,4,18,0
Cc1c(Cn2c(C)c(C)n3c(=O)cc(N4CCOCC4)nc23)cccc1C(F)(F)F [GSK2328680],0,0,1,0,0,9,44,20,7,0
CCn1c(-c2c(N)noc2C)nc2cnccc21 [SB-737856],0,0,0,0,0,0,0,19,6,0
COC(=O)c1cccc(NC(=O)NC2CCN(c3ccnc(Nc4ccc(F)cc4)n3)C2)c1 (stereo not drawn) [GSK1379725],6,0,30,0,0,0,14,9,0,0
COc1ccc(CSc2nnc(-c3ccc4c(c3)CCO4)o2)cc1,0,0,0,0,0,11,23,9,14,0
COc1cccc(CNC(=O)NC2CCN(c3ccnc(Nc4ccc(F)cc4)n3)C2)c1 (stereo not drawn) [GSK1379723],11,9,15,0,0,0,11,8,26,0
CS(=O)(=O)CCNCc1nc(-c2ccc3ncnc(Nc4ccc5c(cnn5Cc5ccccc5)c4)c3c2)cs1.Cl.Cl [GW569716],59,0,21,0,0,46,58,19,41,0
CNc1nc(-c2ccc3c(N)n[nH]c3c2)cc(N2C[C@@H](C(=O)Nc3ccccc3)CC[C@H]2C)n1 [GSK2298859],0,0,0,0,0,0,50,0,3,57
Cc1ccc(NC(=O)Nc2ccc(Cl)cc2)cc1-c1ccc(C(=O)Nc2ccncc2)cc1 [GSK1398472],5,0,9,0,0,11,41,12,2,7
COC(=O)C(Cc1ccccc1)NC(=O)NC1CCN(c2ccnc(Nc3ccc(F)cc3)n2)C1 (stereo not drawn) [GSK1379714],7,22,0,0,0,45,35,30,36,0
Cc1c(Cn2c3ccccc3n3c(=O)cc(N4CCOCC4)nc23)cccc1C(F)(F)F [GSK2306394],90.3,0,6,0,0,0,8,20,0,0
O=C(Nc1n[nH]c2cc(-c3ccsc3)ccc12)C1CC1 [SB-732932],27,0,18,0,11,61,3,52,3,0

SMILES,%Inh (PIK4CB) [%],%Inh (PIKFYVE) [%],%Inh (PIM1) [%],%Inh (PIM2) [%],%Inh (PIM3) [%],%Inh (PIP5K1A) [%],%Inh (PIP5K1C) [%],%Inh (PIP5K2B) [%],%Inh (PIP5K2C) [%],%Inh (PKAC-alpha) [%]
Cc1ccc(NC(=O)c2ccc(Cl)cc2)cc1-c1ccc(C(=O)Nc2ccncc2)cc1 [GSK1398467],0,0,0,0,0,0,45,0,33,0
O=C1NC(=O)C(c2ccc(Cl)cc2)=C1Nc1cccc(Cl)c1 [SB-317651],8,12,0,0,2,0,28,0,20,3
Cc1ccc(NC(=O)Nc2ccccc2F)cc1-c1ccc(C(=O)Nc2ccncc2)cc1 [GSK1398477],0,0,6,0,0,0,0,0,0,46
COc1ccc(Nc2nccc(NCCNC(=O)Nc3cc(C)ccc3C)n2)cc1 [GSK1379899],0,0,0,0,0,0,18,6,39,0
CC(C)c1cc(-c2ccc3c(N)n[nH]c3c2)nc(N)n1 [GSK2250882],0,0,20,0,15,26,49,36,2,0
Cc1ccc(NC(=O)Nc2ccc(Cl)c(C(F)(F)F)c2)cc1-c1ccc(C(=O)Nc2ccncc2)cc1 [GSK1398470],0,0,23,1,21,0,23,0,8,15
Fc1ccc(-c2nn3cccc(F)c3c2-c2ccncc2)cc1 [GW475620],0,28,0,0,0,0,28,19,0,11
Cc1ccc(NC(=O)Nc2ccccc2)cc1-c1ccc(C(=O)Nc2ccncc2)cc1 [GSK1398471],0,0,9,0,4,0,0,6,0,29
CCn1c(-c2ccccc2)nc2cnccc21 [SB-733416],0,40,0,0,0,5,21,0,13,0
CC(=O)c1cccc(NC(=O)NC2CCN(c3ccnc(Nc4ccc(F)cc4)n3)C2)c1 (stereo not drawn) [GSK1379710],31,25,18,0,4,36,50,8,22,0
Nc1ncnc2occ(-c3ccc4c(c3)CCN4C(=O)Cc3cc(F)ccc3F)c12 [GSK2645446],0,0,0,0,0,0,52,0,16,0
O=c1cc(N2CCOCC2)nc2n(Cc3ccccc3F)ccn12 [GSK2297428],0,0,0,0,0,6,31,19,0,0
CC(=O)c1c(C)c2cnc(Nc3ccn(C)n3)nc2n(C2CCCC2)c1=O,0,9,0,0,0,0,1,0,91.9,0
FC(F)(F)c1ccccc1-c1cc(-c2c[nH]nc2-c2ccccn2)ccn1 [GW679396],0,0,0,0,0,5,32,15,0,0
O=C(Nc1n[nH]c2nc(-c3cccs3)c(Br)cc12)C1CC1 [SB-735297],12,2,0,0,0,15,0,0,0,0
CC[C@@H]1CO[C@H](C(=O)Nc2ccccc2)CN1c1cc(-c2ccc3c(N)n[nH]c3c2)nc(NC)n1 [GSK2376236],33,0,14,0,3,0,39,3,3,74
CN1c2ccc(-c3ccc(C(N)=O)cc3)cc2-c2[nH]ncc2S1(=O)=O,0,4,9,0,13,0,81,6,64,13
